Laboratory results as given in PubChem BioAssay (EPA / NIEHS).
Active and inactive are the calls of the source. How the source made its calls: active means hit-call score of the fitted dose curve at least 0.9, where 1 is the maximum; inactive means score below 0.9.

Target: Myc proto-oncogene protein (Homo sapiens) (UniProt P01106)
Experiment: ATG_Myc_CIS: Attagene CIS-FACTORIAL HepG2 Assay for human Myelocytomatosis (Myc) Proto-Oncogene Transcription Factor (AID 2282990)
Conditions: HepG2, Attagene cis-reporter transcription factor activity; actives raise or lower the signal
Description: ATG_CIS is a cell-based, multiplexed-readout assay that uses HepG2, a human liver cell line, with measurements taken at 24 hours after chemical dosing in a 24-well plate.ATG_Myc_CIS is one of 52 assay component(s) measured or calculated from the ATG_CIS assay. It is designed to make measurements of mRNA induction, a form of inducible reporter, as detected with fluorescence intensity signals by Reverse transcription polymerase chain reaction (RT-PCR) and Capillary electrophoresis technology.Data from the assay component ATG_Myc_CIS was analyzed into 1 assay endpoint. This assay endpoint, ATG_Myc_CIS, was analyzed with bidirectional fitting relative to DMSO as the negative control and baseline of activity. Using a type of inducible reporter, measures of mRNA for gain or loss-of-signal activity can be used to understand the reporter gene at the transcription factor-level as they relate to the gene MYC. Furthermore, this assay endpoint can be referred to as a primary readout, because this assay has produced multiple assay endpoints where this one serves a reporter gene function. To generalize the intended target to other relatable targets, this assay endpoint is annotated to the dna binding intended target family, where the subfamily is basic helix-loop-helix leucine zipper.
Human liver HepG2 cells are transiently transfected with multiple reporter transcription units (MRTUs) in 6-well plates using FuGene 6 reagent (Roche; 3 ml FuGene/1 mg DNA). The MRTU constructs are regulated by a cis-regulating element (promoter). […] A major difference between the CIS and TRANS system is that in CIS activities of endogenous TFs are measured, whereas the TRANS assay evaluates changes in activities of exogenous, chimeric NR-Gal4 proteins. […] At the end of 24 hour incubation, total RNA was isolated using TriZol reagent (Invitrogen). The isolated RNA is then reverse-transcribed using oligo(dT) primer and Mo-MLV reverse transcriptase (Invitrogen) with DNAse I (Ambion) treatment for 30 min. The one-tenth of the produced cDNA was amplified by PCR using Taq DNA polymerase (Invitrogen) and two reporter sequence-specific primers. The PCR products were fluorescently labeled by primer extension with 6-arboxyfluorescein (6-FAM) 5'-labeled reporter sequence-specific primer (2 min at 95 C, 20 s at 68 C and 10 min at 72 C) and these products were digested with 5U of HpaI (New England Biolabs) for 2h at 37 C. The fragments were purified using Qiaquick PCR columns (Qiagen), analyzed on an ABI 3130xL genetic analyzer (Applied Biosystems) with peak positions identified by using a set of X-rhodamine (ROX)-labeled MapMarker1000 molecular weight standards (BioVentures). The raw capillary electrophoresis data was processed using Attagraph software (Attagene).

Myc proto-oncogene protein (Homo sapiens), sequence (P01106 whole entry, looked up): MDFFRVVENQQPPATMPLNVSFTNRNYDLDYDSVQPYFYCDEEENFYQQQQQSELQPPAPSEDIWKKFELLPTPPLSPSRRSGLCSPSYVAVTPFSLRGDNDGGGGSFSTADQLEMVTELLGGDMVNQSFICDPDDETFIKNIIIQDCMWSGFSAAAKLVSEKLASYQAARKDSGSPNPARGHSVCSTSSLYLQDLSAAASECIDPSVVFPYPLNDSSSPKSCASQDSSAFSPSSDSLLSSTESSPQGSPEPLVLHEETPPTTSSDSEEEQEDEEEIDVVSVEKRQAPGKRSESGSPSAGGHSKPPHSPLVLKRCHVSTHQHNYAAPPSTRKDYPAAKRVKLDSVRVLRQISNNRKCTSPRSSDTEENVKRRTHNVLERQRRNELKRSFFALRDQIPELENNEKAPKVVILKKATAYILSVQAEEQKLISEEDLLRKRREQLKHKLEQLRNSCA

outcome, inactive:
COC(=O)c1ccc(C)cc1
CCCCCCCCCCCCCC(=O)O
O=C[C@@H](O)[C@H](O)[C@H](O)CO
CC(C)[C@H]1CC[C@@H](C)CC1=O
O=C1OC2(c3cc(Br)c(O)c(Br)c3Oc3c2cc(Br)c(O)c3Br)c2c(Cl)c(Cl)c(Cl)c(Cl)c21
CCCCCCCCCCCCSC
OC1C(O)C(O)C(O)C(O)C1O (stereo not given)
Cc1ccc(C=O)cc1
C=C[Si](OCC)(OCC)OCC
CCCCCCCCCCCCCCCC(=O)O
CCCCC/C=C/C=C/C=O
Cc1c(Cl)c(=O)oc2cc(O)ccc12
NC(=O)NC1NC(=O)NC1=O (stereo not given)
O=C(O)CN(CCN(CC(=O)O)CC(=O)O)CCN(CC(=O)O)CC(=O)O
O=C(O)c1cccc(C(F)(F)F)c1
CCCCCCCCCOC(C)=O
CC1(C)[C@H]2CC[C@]1(C)[C@H](O)C2
O=C(O)c1cn(C2CC2)c2cc(N3CCNCC3)c(F)cc2c1=O
CC(CCO)CCc1ccccc1 (stereo not given)
CCC(=O)/C=C/C1C(C)=CCCC1(C)C (stereo not given)
NCCCCCCN
Sc1nc(S)nc(S)n1
CCC(C)(O)CCC=C(C)C (stereo not given)
CCCCCNCCCCC
NNc1nc(-c2ccc(N)cc2)cs1
CC1(C)CCC(C)(C)c2cc(C(=O)Nc3ccc(C(=O)O)cc3)ccc21
O=S(=O)(O)c1cccc2c(S(=O)(=O)O)cccc12
O=c1[nH]c(=O)n([C@H]2CCCO2)cc1F
Cc1ccc2sc3cccc(C)c3c2c1
C=CC(=O)OCC(O)COc1ccccc1 (stereo not given)
CCO[Si](CCCS)(OCC)OCC
CCOC(=O)c1ccccc1OC
CCCCCCOC(=O)CCCCC
CCCC(=O)c1cc(O)c(O)cc1O
CC(C)C1CCC(O)CC1 (stereo not given)
CC(C)c1cccc(O)c1
CCOC(=S)SSC(=S)OCC
NC(=O)Nc1ccc(Cl)cc1

AC50, active:
CCCCCCCCCCCCOCCO 50.2 µM
c1ccc2sc(SN(C3CCCCC3)C3CCCCC3)nc2c1 8.17 µM
